Test results taken from PubChem BioAssay (NCATS).
Inconclusive results are not listed. Calls of active or inactive are those of the source. Calls follow the shape of the dose curve; as a rule, active = well fitted cell-killing curve with a large enough effect; inconclusive = small, poorly fitted or top-dose-only effect, or effect the other way; inactive = flat fitted curve, though single readings scatter.

What was measured:
Assay in all cases: Primary qHTS to identify gynecologic anti-cancer compounds using libraries of approved drugs and bioactive compounds (AID 1345084); also: nearly all actives have a fitted effect of over 55% in size
Conditions in all cases: Gynecologic cancer cell panel viability, ATPlite luminescence, 48 h; series mostly up to 57.5 µM
SKOV3 = system: SKOV3
How it was run: (§1)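 Cells, 1,000 per well, plated 16 h, then exposed 48 h at 37 C to compounds. Viability by ATPlite luminescence after 15 min at room temperature.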

Tov-21-G = system: Tov-21-G
How it was run: as §1

Tov112D = system: Tov112D
How it was run: as §1
% is scaled to controls: 0 for no effect and ±100 for the full control effect.

Cc1cn(-c2cc(NC(=O)c3ccc(C)c(Nc4nccc(-c5cnccn5)n4)c3)cc(C(F)(F)F)c2)cn1
inactive: Potency (SKOV3) | Potency (Tov-21-G) | Potency (Tov112D)

C[C@H]1CC[C@@]2(OC1)O[C@H]1CC3C4CC[C@H]5C[C@@H](O)CC[C@]5(C)C4CC(=O)[C@]3(C)[C@H]1[C@@H]2C (stereo partly specified)
inactive: Potency (SKOV3) | Potency (Tov-21-G) | Potency (Tov112D)

CCCC(=O)Nc1cccc(NC(=O)c2ccccc2Br)c1
inactive: Potency (SKOV3) | Potency (Tov-21-G) | Potency (Tov112D)

COc1cc(O)cc(C)c1C(=O)O[C@H]1[C@@H](O)[C@@H](n2ccc(=O)[nH]c2=O)O[C@@H]1CO
inactive: Potency (SKOV3) | Potency (Tov-21-G) | Potency (Tov112D)

C[C@@H]1CC[C@]2(C(=O)O[C@@H]3O[C@H](CO[C@@H]4O[C@H](CO)[C@@H](O[C@@H]5O[C@@H](C)[C@H](O)[C@@H](O)[C@H]5O)[C@H](O)[C@H]4O)[C@@H](O)[C@H](O)[C@H]3O)CC[C@]3(C)C(=CCC4[C@@]5(C)C[C@@H](O)[C@H](O)[C@@](C)(CO)C5CC[C@]43C)C2[C@H]1C (stereo partly specified)
inactive: activity change, negative = cytotoxicity (SKOV3) 21.1% [at 11.6 µM] | activity change, negative = cytotoxicity (Tov-21-G) 3.06% [at 11.6 µM] | activity change, negative = cytotoxicity (Tov112D) 3.29% [at 11.6 µM]

C=CCc1cc(OC)c(OC(C)C(O)c2ccc(O)c(OC)c2)c(OC)c1 (stereo unspecified)
inactive: Potency (SKOV3) | Potency (Tov-21-G) | Potency (Tov112D)

C/C=C/C=C/C(O)=C1/C(=O)[C@]2(C)C(=O)[C@@](C)(O)[C@H]1[C@H]([C@@]1(C)OC(=O)C(C)=C1O)[C@H]2C(=O)CC/C=C/C
inactive: Potency (SKOV3) | Potency (Tov-21-G) | Potency (Tov112D)

N#Cc1cccc(-c2c[nH]c3ncnc(N4CCOCC4)c23)c1
inactive: Potency (SKOV3) | Potency (Tov-21-G) | Potency (Tov112D)

Cc1ccc(-n2nc(C(C)(C)C)cc2NC(=O)Nc2cc(COc3cccnc3)[nH]n2)cc1
inactive: Potency (SKOV3) | Potency (Tov-21-G) | Potency (Tov112D)

CCC(C)/C=C(C)/C=C/C1=CC2=C(Cl)C(=O)C(C)(OC(C)=O)C(=O)C2=CN1C(CC(=O)O)C(=O)O (stereo unspecified)
inactive: Potency (SKOV3) | Potency (Tov-21-G) | Potency (Tov112D)

CC1(C)CC[C@]2(C(=O)O)CC[C@]3(C)C(=CCC4[C@@]5(C)C(=O)C[C@H](O)[C@@](C)(CO)C5CC[C@]43C)[C@@H]2C1 (stereo partly specified)
inactive: Potency (SKOV3) | Potency (Tov-21-G) | Potency (Tov112D)

COc1cc(C)c(C(=O)OC2C(C)OC(OC3CCC(C)C4C3C=C(C)C3/C(C)=C\CC/C(C)=C/C5(C)C=C(C(=O)O)C(C)CC56OC(=O)/C(=C(\O)C34C)C6=O)C(O)C2O)c(OC)c1 (stereo unspecified)
inactive: activity change, negative = cytotoxicity (SKOV3) -6.42% [at 11.6 µM] | activity change, negative = cytotoxicity (Tov-21-G) 1.13% [at 11.6 µM] | activity change, negative = cytotoxicity (Tov112D) 1.96% [at 11.6 µM]

CC1C(O)C(O)C2C(C(=O)OCCc3ccc(O)cc3)=COC(O[C@@H]3O[C@H](CO)[C@@H](O)[C@H](O)[C@H]3O)C12 (stereo partly specified)
inactive: Potency (SKOV3) | Potency (Tov-21-G) | Potency (Tov112D)

CC(C)C1NC(=O)C(CC2(O)c3ccccc3N3C(=O)C(Cc4ccccc4)NC32)NC1=O (stereo unspecified)
inactive: Potency (SKOV3) | Potency (Tov-21-G) | Potency (Tov112D)

COc1cccc(CN(C(=O)CC(C)(C)C)C2CC(C(=O)N3CCNCC3)N(Cc3ccc4c(c3)OCO4)C2)c1 (stereo unspecified)
inactive: Potency (SKOV3) | Potency (Tov-21-G) | Potency (Tov112D)

CC1(C)CC[C@]2(C(=O)O[C@@H]3O[C@H](CO)[C@@H](O)[C@H](O)[C@H]3O)CC[C@]3(C)C(=CCC4[C@@]5(C)CC[C@H](OC6OC(C(=O)O)C(OC7OC(CO)C(O)C(O)C7O)C(O)C6O)C(C)(C)C5CC[C@]43C)C2C1 (stereo partly specified)
inactive: activity change, negative = cytotoxicity (SKOV3) 0% [at 11.6 µM] | activity change, negative = cytotoxicity (Tov-21-G) 2.32% [at 11.6 µM] | activity change, negative = cytotoxicity (Tov112D) 1.83% [at 11.6 µM]

Nc1ncnc2c1ncn2[C@H]1O[C@@H](C(=O)N2CCN(CC(=O)Nc3cccc4c3CNC4=O)CC2)[C@H](O)[C@@H]1O
inactive: Potency (SKOV3) | Potency (Tov-21-G) | Potency (Tov112D)

C=C1CC[C@H]2[C@@](C)(CCC(O)[C@@]2(C)CO)[C@@H]1/C=C/C(=C\C(=O)O)C(=O)O (stereo partly specified)
inactive: Potency (SKOV3) | Potency (Tov-21-G) | Potency (Tov112D)

C=C(C)C(O)COc1ccc(CC(=O)O)cc1 (stereo unspecified)
inactive: Potency (SKOV3) | Potency (Tov-21-G) | Potency (Tov112D)

COC(=O)C(CC1CCCC1)c1ccc(S(C)(=O)=O)cc1 (stereo unspecified)
inactive: Potency (SKOV3) | Potency (Tov-21-G) | Potency (Tov112D)

C=C1CCC(OC(C)=O)C2(C)CC3OC(=O)C(C)=C3CC12 (stereo unspecified)
inactive: Potency (SKOV3) | Potency (Tov-21-G) | Potency (Tov112D)

COc1cc(C(CO)CO[C@@H]2O[C@H](CO)[C@@H](O)[C@H](O)[C@H]2O)ccc1O (stereo partly specified)
inactive: Potency (SKOV3) | Potency (Tov-21-G) | Potency (Tov112D)

CCCO[C@@H]1O[C@H](CO)[C@@H](O)[C@H](O)[C@H]1O[C@@H]1OC[C@@H](O)[C@H](O)[C@H]1O
inactive: Potency (SKOV3) | Potency (Tov-21-G) | Potency (Tov112D)

CC1=CC(=O)C2C(C)(C)CCC[C@]2(C)[C@H]1CC[C@H](C)CC(=O)O (stereo partly specified)
inactive: Potency (SKOV3) | Potency (Tov-21-G) | Potency (Tov112D)

C=C1CCC2C(C)(C)CC(O)CC2(C)C1CCC(C)CC(=O)O (stereo unspecified)
inactive: Potency (SKOV3) | Potency (Tov-21-G) | Potency (Tov112D)

CC(C)=CCC[C@@](C)(O)[C@H]1CC[C@]2(C)[C@@H]1[C@H](O)CC1[C@@]3(C)CC[C@H](O[C@@H]4O[C@H](CO)[C@@H](O)[C@H](O)[C@H]4O[C@@H]4O[C@H](CO)[C@@H](O)[C@H](O)[C@H]4O)C(C)(C)[C@@H]3CC[C@]12C (stereo partly specified)
inactive: Potency (SKOV3) | Potency (Tov-21-G) | Potency (Tov112D)

C[C@@H]1C(=O)O[C@H](C)[C@H]1C[C@@H](O)[C@](C)(O)[C@H]1CC[C@@]2(O)C3=CC(=O)[C@@H]4C[C@@H](O)[C@@H](O)C[C@]4(C)C3CC[C@]12C (stereo partly specified)
inactive: Potency (SKOV3) | Potency (Tov-21-G) | Potency (Tov112D)
